This is an account of results in ChEMBL document CHEMBL3433997, “St. Jude Leishmania screening dataset” (2016).

What is called inhibition is the relative decrease from the control value, in per cent.

In the experiment the target is Glucose transporter (Leishmania mexicana) (UniProt O61059). The experiment can be described thus: ST_JUDE_LEISH: Cytotoxicity at 2uM final concentration against transgenic Leishmania Mexicana promastigotes LmGT2 that are glucose transport deficient and complemented with the L. Mexicana glucose transporter 2. Activity is measured by DNA content using SYBR green in vitro. The format is functional.
With `CCCCCN1CCCC1CNS(=O)(=O)c1ccc(C(=O)Nc2ccc(C(F)(F)F)cc2)cc1` (stereo not given), the inhibition stood at 1.09%.
For `N=C(N)NCCN(Cc1ccccc1)c1ccc(Cl)cc1`, the inhibition stood at 1.25%.
With `COc1ccc(N2CCN(CCCCNC(=O)c3ccc(NC(=O)c4ccc(Cl)c(Cl)c4)cc3)CC2)c(OC)c1`, the inhibition was 1.65%.
For `CN(C(=O)/C=C/c1c(Cl)cccc1Cl)C1CCN(CCCCCNC(=O)/C=C/c2ccc(Cl)c(Cl)c2)CC1`, the inhibition is 1.38%.
Take `Nc1nc(N)c2c(ccc3c2ncn3Cc2ccccc2)n1`: the inhibition was found to be 10.5%.
On to `CNC(=O)c1cncc(/C=C/c2ccccc2S(N)(=O)=O)c1`, for which the inhibition was -0.59%.
`CCCc1cc(C)ccc1OCCCON1C(NC(=O)OCC)=NC(NC(=O)OCC)=NC1(C)C`: the inhibition was -0.57%.
Regarding `COc1ccc(-c2ccc(NC(=O)c3cccc(F)c3)cc2)cc1CN1CCCN(C)CC1`, the inhibition was -2.3%.
The figure for `COCCN1CCN(Cc2ccc(-c3cccc(-c4nc5ccccc5[nH]4)c3)cc2)CC1` is -2.88%; for `CCCCCC(C)NC[C@@H](O)[C@H](Cc1ccccc1)NC(=O)c1cc(NCC)cc(N2CCCCS2(=O)=O)c1` (stereo not given in full) it is 0.36%.
Consider `Cc1ccc(NC(=O)Nc2ccccc2F)cc1-c1ccc(C(=O)Nc2ccncc2)cc1`, for which the inhibition was 0.59%.
Take `CN1CCN(c2ccc(-c3nc4ccc(OCc5cc(Cl)cc(Cl)c5)c(C(N)=O)c4[nH]3)cc2)CC1`: the inhibition stood at 0.86%.
On to `CC(C)Oc1cc(-c2ccc(S(C)(=O)=O)cc2)nc(N(Cc2cccc(F)c2F)Cc2cccc(F)c2F)n1`, for which the inhibition was -2.49%.
For `Cc1cc(Br)cnc1CCCCNC1=NC(=O)CN1C` the value was 0.12%.
Consider `CC(C)(C)c1ccc2[nH]c(-c3ccc(C(=O)NCc4cccc(C(F)(F)F)c4)cc3)nc2c1`, for which the inhibition was found to be 3.09%.
For `CN(c1ccc(F)cc1)S(=O)(=O)c1ccc(Cl)c(C(=O)Nc2cccc(C#N)c2)c1` the value was 3.65%.
For `Cc1cccc2nc(-c3ccc(-c4ccc(CNCC5CCCO5)cc4)cc3)[nH]c12` (stereo not given), the inhibition was 6.42%.
For the compound `c1cc(CNCCc2ccncc2)cc(-c2ccc(-c3nc4ccccc4[nH]3)cc2)c1`, the inhibition is 0.79%.
Regarding `COc1ccc(C(C(=O)NC2CCN(C[C@H](O)c3ccnc4ccc(OC)cc34)CC2)N2CCN(c3ccc([N+](=O)[O-])cc3)CC2)cc1` (stereo not given in full), the inhibition came to 2.85%.
With `CNCc1cccc(-c2ccc3ccnc(N)c3c2)c1`, the inhibition worked out at 7.76%.
For `COc1ccc(S(=O)(=O)N(c2cc(Br)cc3c2OCC3)S(=O)(=O)c2ccc(OC)c(N3CCN(C)CC3)c2)cc1N1CCN(C)CC1`, the inhibition amounted to 0.55%.
In the case of `Cc1cccc(-c2cc3cc(Nc4ccnc5cc(-c6nccs6)ccc45)ccc3[nH]2)c1`, the inhibition amounted to 1.12%.
As to `CC(=O)Nc1nc(C(=O)Nc2cccc(-c3ccc(-c4nc5cccc(C)c5[nH]4)s3)c2)cs1`, the inhibition was determined as 8.32%.
In the case of `CC1(C)N=C(N)N=C(NOCc2ccc(Cl)c(Cl)c2)N1`, the inhibition was found to be 1.84%.
As for `CC[C@H](NC(=O)c1c(CN2CCC(N3CCCCC3)CC2)c(-c2ccccc2)nc2c(Cl)c(O)ccc12)c1ccccc1`, the inhibition came to 6.04%.
With `O=[N+]([O-])c1cccc(-c2nc(-c3ccc(Br)cc3)[nH]c2-c2ccc(Br)cc2)c1`, the inhibition amounted to 1.57%.
Turning to `c1ccc(Oc2ccc(Nc3ccnc(Nc4ccc(OCCN5CCCCC5)cc4)n3)cc2)cc1`, the inhibition is 18.4%.
On to `CCc1cn2c3c(cc(C(=O)N[C@@H](Cc4ccccc4)[C@H](O)CN[C@@H](C)CC)cc13)N(C)S(=O)(=O)CC2`, for which the inhibition is -0.58%.
As for `Cc1cc(CNC(c2ccccc2)C2CCC2)cc(C)c1O` (stereo not given), the inhibition was determined as 10.1%.
Regarding `CCCCCn1c(Sc2ccc(C#N)c([N+](=O)[O-])c2)nnc1-c1ccc(OC)cc1`, the inhibition came out at 4.8%.
The figure for `COc1cc(Cc2cnc(N)nc2N)c2c(c1OC)OC(C)(C)C=C2` is 4.87%; for `Cc1cc(N2CCOCC2)nc(Nc2ccc(NC(=O)c3cccc4ccccc34)cc2)n1` it is 5.87%.
The figure for `CC1Cc2ccccc2N1S(=O)(=O)c1cccc(C(=O)Nc2nc(-c3ccccn3)cs2)c1` (stereo not given) is 5.62%; for `CCOc1ccc(-c2nonc2NC(=O)c2ccccc2Cl)cc1OCC` it is 2.27%.
For `COc1ccc(CNCc2ccc(-c3cccc(-c4nc5ccccc5[nH]4)c3)cc2)cc1`, the inhibition worked out at 2.14%.
For `Cc1cc(CN2CCCC(OC(c3ccc(F)cc3)c3ccc(F)cc3)C2)ccc1O` (stereo not given), the inhibition came to 0.78%.
Take `O=C(Nc1ccon1)c1cc(-c2cccnc2)nc2ccc(Cl)cc12`: the inhibition came to 3.02%.
Regarding `Cn1cnc2c(Nc3ccncc3)nc(-c3ccc4c(c3)OCO4)nc21`, the inhibition is 3.95%.
For `CN(C)CCCN1C(=O)c2[nH]nc(-c3ccc(Cl)cc3O)c2C1c1ccc(Cl)cc1` (stereo not given), the inhibition is 1.69%.
In the case of `COc1ccc(NC(=O)/C=C/c2ccccc2Cl)cc1OCCN1CCC(Cc2cc3ccccc3[nH]2)CC1`, the inhibition is -2.57%.
